Measurements as given in the supplement of paper PMC13380429.

System: Vero E6 infected with SARS-CoV-2
Assay: inhibition of SARS-CoV-2 cytopathic effect; higher = more antiviral protection, active = above 15
Conditions: 48 h

Measured: inhibition of SARS-CoV-2 cytopathic effect

NC(=O)N1c2ccccc2CC(O)c2ccccc21 (stereo not given) [licarbazepine]
inactive: 1 nM -1.75% | 8.33 nM 1.29% | 100 nM -0.88% | 833.33 nM -6.25% | 10000 nM 0.95%

Cc1cc(C)n(-c2cccc([C@H](CC(=O)O)CN3CC[C@@H](CCc4ccc5c(n4)NCCC5)C3)c2)n1 [integrin-antagonist-1]
inactive: 1 nM 6.72% | 8.33 nM 7.35% | 100 nM 0.83% | 833.33 nM 0.99% | 10000 nM -0.92%

C#C[C@]1(O)CC[C@H]2[C@@H]3CCC4=CC(=O)CC[C@@H]4[C@H]3CC[C@@]21CC [norgestrel]
inactive: 1 nM -2% | 8.33 nM -0.115% | 100 nM 2.25% | 833.33 nM -0.065% | 10000 nM 0.025%

CSc1nc2ccc3nc(NC(=O)C(c4ccccc4)c4ccccc4)sc3c2s1
inactive: 1 nM 1.77% | 8.33 nM 1.67% | 100 nM 1.24% | 833.33 nM 1.38% | 10000 nM -1.25%

CCOC(=O)c1c(O)nc2cccc3c2c1-c1ccccc1C3=O
inactive: 1 nM 0.21% | 8.33 nM 0.57% | 100 nM 5.31% | 833.33 nM 4.72% | 10000 nM 4.09%

C[C@@H]1CC(=O)c2c(ccc3c2C(=O)c2cccc(O)c2C3=O)C1 [ochromycinone]
inactive: 1 nM -3.4% | 8.33 nM -1.61% | 100 nM -3.55% | 833.33 nM -1.87% | 10000 nM -3.84%

O=C1C(=C(O)/C=C/c2ccc(O)cc2)C(=O)[C@@](O)([C@@H]2O[C@H](CO)[C@@H](O)[C@H](O)[C@H]2O)C(=O)[C@H]1[C@@H]1O[C@H](CO)[C@@H](O)[C@H](O)[C@H]1O
inactive: 1 nM 0.73% | 8.33 nM -1.02% | 100 nM -0.24% | 833.33 nM -0.74% | 10000 nM -2.44%

CCOC(=O)[C@@H](N)Cc1ccc(O)c(O)c1 [etilevodopa]
inactive: 1 nM 3.02% | 8.33 nM 1.51% | 100 nM 2.32% | 833.33 nM 0.72% | 10000 nM 0.9%

c1ccc(C(O[C@@H]2CCCN(CCc3ccc4c(c3)OCO4)C2)c2ccccc2)cc1 [zamifenacin]
inactive: 1 nM 0.36% | 8.33 nM 3.7% | 100 nM 0.93% | 833.33 nM -1.42% | 10000 nM -1.64%

Cc1cc(/C=C2\SC(=O)N(c3ccccc3)C2=O)c(C)n1-c1cccnc1
inactive: 1 nM 2.97% | 8.33 nM -0.28% | 100 nM 1.31% | 833.33 nM 1.52% | 10000 nM 2.29%

CCCCCCCCCCCC(=O)N(CCO)CCO [lauric-diethanolamide]
inactive: 1 nM 1.82% | 8.33 nM 1.8% | 100 nM -1.44% | 833.33 nM 1.01% | 10000 nM -2.1%

CC(NC(C)(C)C)C(=O)c1cccc(Cl)c1 (stereo not given) [bupropion]
inactive: 1 nM 1.88% | 8.33 nM 2.11% | 100 nM -0.69% | 833.33 nM -0.93% | 10000 nM -2.06%

CCC[C@H](N[C@H]1CCc2cc(F)cc(F)c2C1)C(=O)Nc1cn(C(C)(C)CNCC(C)(C)C)cn1
inactive: 1 nM 2.54% | 8.33 nM -2.77% | 100 nM -1.3% | 833.33 nM -9.66% | 10000 nM -10.1%

O=C(C[S+]([O-])Cc1ccco1)NC/C=C\COc1cc(CN2CCCCC2)ccn1 (stereo not given) [lafutidine]
inactive: 1 nM -0.4% | 8.33 nM 5.21% | 100 nM 1.21% | 833.33 nM 5.01% | 10000 nM 3.05%

COc1ccc(/C=C/CCCCOc2ccc(C(=O)c3cccc(C(=O)O)c3)cc2CCC(=O)O)cc1
inactive: 1 nM 2.26% | 8.33 nM 1.45% | 100 nM 0.3% | 833.33 nM -3.65% | 10000 nM -3.88%

OC(CCN1CCCCC1)(c1ccccc1)c1ccccc1 [pridinol]
inactive: 1 nM 3.98% | 8.33 nM 4.59% | 100 nM -0.32% | 833.33 nM -9.56% | 10000 nM 0.53%

O=C(O)c1ccccc1 [benzoic-acid]
inactive: 1 nM 0.45% | 8.33 nM -0.31% | 100 nM -1.57% | 833.33 nM -0.13% | 10000 nM -0.09%

O=C1c2ccccc2-n2c1nc1ccccc1c2=O [tryptanthrin]
inactive: 1 nM 3.12% | 8.33 nM -0.23% | 100 nM 0.33% | 833.33 nM 0.62% | 10000 nM 0.39%

CCOC(=O)c1ncn2c1[C@@H]1CCCN1C(=O)c1cc(OC)ccc1-2
inactive: 1 nM -0.88% | 8.33 nM 0.22% | 100 nM 0.35% | 833.33 nM -0.77% | 10000 nM 0.55%

CCN(CCNC(=O)Nc1ccccc1Br)c1cccc(C)c1
inactive: 1 nM -0.09% | 8.33 nM 2.65% | 100 nM -0.41% | 833.33 nM -0.7% | 10000 nM 0.98%

Nc1nc(=O)n([C@@H]2CS[C@H](CO)O2)cc1F [emtricitabine]
inactive: 1 nM -0.33% | 8.33 nM -2.03% | 100 nM 4.2% | 833.33 nM -0.69% | 10000 nM -0.34%

CC1(COc2ccc(CC3SC(=O)NC3=O)cc2)CCCCC1 (stereo not given) [ciglitazone]
inactive: 1 nM -1.15% | 8.33 nM -3.35% | 100 nM -1.82% | 833.33 nM 3.16% | 10000 nM 4.02%

C#Cc1cccc(Nc2ncnc3cc(OCCOC)c(OCCO)cc23)c1
inactive: 1 nM 2.26% | 8.33 nM -0.66% | 100 nM -2.61% | 833.33 nM -4.18% | 10000 nM -8.66%

COC(=O)/C=C/C(=O)OCCN1C(=O)CCC1=O [diroximel-fumarate]
inactive: 1 nM -3.18% | 8.33 nM -0.95% | 100 nM -3.4% | 833.33 nM -1.82% | 10000 nM 11.3%

O=c1c2ccccc2nc2n1CCc1c-2[nH]c2ccccc12 [rutaecarpine]
inactive: 1 nM -1.97% | 8.33 nM 0.36% | 100 nM -0.87% | 833.33 nM 0.6% | 10000 nM -0.59%

CCN(CC)C(=O)/C(C#N)=C/c1cc(O)c(O)c([N+](=O)[O-])c1 [entacapone]
inactive: 1 nM -0.37% | 8.33 nM -1.7% | 100 nM -1.61% | 833.33 nM -2.41% | 10000 nM -0.4%

C=C1CC[C@@]2(O)[C@H]3Cc4ccc(O)c5c4[C@@]2(CCN3CC2CC2)[C@H]1O5 [nalmefene]
inactive: 1 nM 1.67% | 8.33 nM 1.64% | 100 nM 2.15% | 833.33 nM -1.46% | 10000 nM -3.45%

Cc1ccc(-c2ncc(Cl)cc2-c2ccc(S(C)(=O)=O)cc2)cn1 [etoricoxib]
inactive: 1 nM 2.49% | 8.33 nM 0.25% | 100 nM -0.65% | 833.33 nM -1.22% | 10000 nM -1.11%

COc1cc(C[C@@H]2NCCc3cc(O)c(O)cc32)cc(OC)c1OC [trimethoquinol]
inactive: 1 nM 0.9% | 8.33 nM 0.73% | 100 nM 1.88% | 833.33 nM 0.62% | 10000 nM -5.45%

CCOc1cncc(/C=C/CCNC)c1
inactive: 1 nM 0.97% | 8.33 nM -1.63% | 100 nM -0.92% | 833.33 nM 0.41% | 10000 nM 3.59%

N#Cc1ccc2[nH]cc(CCCCN3CCN(c4ccc5oc(C(N)=O)cc5c4)CC3)c2c1 [vilazodone]
inactive: 1 nM 0.76% | 8.33 nM 1.07% | 100 nM 0.51% | 833.33 nM 1.56% | 10000 nM -3.06%

CC(C)OC(=O)OCOP(=O)(CO[C@H](C)Cn1cnc2c(N)ncnc21)OCOC(=O)OC(C)C [tenofovir-disoproxil]
inactive: 1 nM 0.65% | 8.33 nM -1.58% | 100 nM 3.17% | 833.33 nM -4% | 10000 nM -9.11%

Oc1ccc2c3c1O[C@H]1c4[nH]c5c(c4C[C@@]4(O)[C@@H](C2)N(CC2CC2)CC[C@]314)C[C@@]1(O)[C@H]2Cc3ccc(O)c4c3[C@@]1(CCN2CC1CC1)[C@H]5O4 [nor-binaltorphimine]
inactive: 1 nM 1.48% | 8.33 nM 0.42% | 100 nM 2.76% | 833.33 nM 1.16% | 10000 nM -1.05%

COc1ccc2[nH]c([S@@+]([O-])Cc3ncc(C)c(OC)c3C)nc2c1 [esomeprazole]
inactive: 1 nM -1.94% | 8.33 nM -1.72% | 100 nM -0.5% | 833.33 nM -0.9% | 10000 nM 0.21%

C#C[C@]1(O)CC[C@H]2[C@@H]3CCC4=CC(=O)CCC4=C3C=C[C@@]21CC [gestrinone]
inactive: 1 nM 1.67% | 8.33 nM 0.8% | 100 nM 4.87% | 833.33 nM 3.58% | 10000 nM 5.58%

COc1ccc(CCc2nc3cc(-c4c(C)noc4C)ccc3n2C[C@H](C)N2CCOCC2)cc1Cl
inactive: 1 nM 0.67% | 8.33 nM 1.61% | 100 nM 0.26% | 833.33 nM -1.13% | 10000 nM 5.31%

CNC(=O)c1c(-c2ccc(F)cc2)oc2cc(N(CCO)S(C)(=O)=O)c(C3CC3)cc12 [nesbuvir]
inactive: 1 nM 0.34% | 8.33 nM 0.12% | 100 nM 0.33% | 833.33 nM -1.14% | 10000 nM -3.08%

CC(=O)OCC(=O)NCCCOc1cccc(CN2CCCCC2)c1 [roxatidine-acetate]
inactive: 1 nM -0.88% | 8.33 nM 2.22% | 100 nM -0.37% | 833.33 nM 1.86% | 10000 nM 2.34%

COc1cc2c(cc1Cc1cccc(Cl)c1F)c(=O)c(C(=O)O)cn2[C@H](CO)C(C)C [elvitegravir]
inactive: 1 nM 2.45% | 8.33 nM 1.56% | 100 nM 1.54% | 833.33 nM 1.67% | 10000 nM -6.71%
